Assay results reported in the supplement of paper PMC13380429.
Values without a mark were called inactive.

Tested on: Vero E6 infected with SARS-CoV-2
Assay: inhibition of SARS-CoV-2 cytopathic effect; higher = more antiviral protection, active = above 15
Conditions: 48 h

| Structure (SMILES) | inhibition of SARS-CoV-2 cytopathic effect (1 nM) | inhibition of SARS-CoV-2 cytopathic effect (8.33 nM) | inhibition of SARS-CoV-2 cytopathic effect (100 nM) | inhibition of SARS-CoV-2 cytopathic effect (833.33 nM) | inhibition of SARS-CoV-2 cytopathic effect (10000 nM) |
| --- | --- | --- | --- | --- | --- |
| CC(=O)c1ccc2c(c1)N(CCCN(C)C)c1ccccc1S2 [acepromazine] | -0.95% | 1.58% | -2.17% | -3.24% | -1.2% |
| COc1cc(C(=O)N2CCOCC2)cc(OC)c1OC [trimetozine] | 0.84% | 0.93% | 1.16% | 4.1% | 2.28% |
| CC(=O)c1ccc(NS(C)(=O)=O)c(Oc2ccc(F)cc2F)c1 | 4.46% | 0.47% | 0.56% | 1.88% | 2.13% |
| COc1cc(Nc2ncc3c(n2)-c2ccc(Cl)cc2C(c2c(F)cccc2OC)=NC3)ccc1C(=O)O [alisertib] | -2.11% | 0.41% | -2.08% | 0.49% | -5.87% |
| CCCC[N+]1(C)[C@@H]2C[C@@H](OC(=O)[C@H](CO)c3ccccc3)C[C@H]1[C@@H]1O[C@@H]12 (stereo not given in full) [butylscopolamine-bromide] | -2.47% | -2.18% | -2.19% | 0.56% | -1.1% |
| CC(=O)[C@H]1CC[C@H]2[C@@H]3CC[C@H]4C[C@](C)(O)CC[C@]4(C)[C@H]3CC[C@]12C [ganaxolone] | -0.23% | 4.47% | 1.85% | 0.7% | 0.84% |
| C[C@]12CCC(=O)C=C1CC[C@@H]1[C@@H]2[C@@H](O)C[C@@]2(C)[C@H]1CC[C@]2(O)C(=O)COC(=O)CCC(=O)O [hydrocortisone-hemisuccinate] | -3.36% | -5.52% | -5.26% | -3.7% | -4.67% |
| O=C(NC(O)C(Cl)(Cl)Cl)NC(O)C(Cl)(Cl)Cl (stereo not given) [dicloralurea] | -4.23% | -2.71% | -0.82% | -3.4% | -4.69% |
| O=C(CCCN1CCC(O)(c2ccc(Br)cc2)CC1)c1ccc(F)cc1 [bromperidol] | 3.91% | 3.53% | 2.65% | -0.17% | -3.61% |
| O=c1[nH]c2ccccc2n1CCCN1CCN(C(c2ccccc2)c2ccccc2)CC1 [oxatomide] | -0.36% | 2.61% | 1.85% | 1.64% | -7.26% |
| O=C(Nc1cc(C(F)(F)F)cc(C(F)(F)F)c1)c1cnc(Cl)nc1C(F)(F)F | 0.53% | -0.29% | 0.4% | -4.18% | -13.9% |
| Cc1cc(C(=O)N2Cc3cnn(C)c3Nc3ccccc32)ccc1CNC(=O)N1CCC[C@H]1C(=S)N1CCCN(C)CC1 | -0.76% | -1.38% | -3.62% | -1.74% | -2.86% |
| Cc1cc(C)nc(SCC(=O)Nc2ncc(Cc3cccc4ccccc34)s2)n1 | 0.9% | -1.68% | 1.78% | 0.63% | 2.48% |
| C[C@@H](CN1CC(=O)NC(=O)C1)N1CC(=O)NC(=O)C1 [dexrazoxane] | 1.89% | 2.78% | 2.19% | 3.16% | -1.81% |
| CN(C)C(=O)Nc1cccc(-c2ccc(N(C)C)cc2)c1 [atglistatin] | -1.57% | -1.64% | 1.22% | 0.77% | 1.31% |
| NC(=O)c1ccc([N+](=O)[O-])cc1Cl [aklomide] | -0.14% | 0.27% | 2% | 1.45% | 0.79% |
| Cc1cc(C(=CNc2ccc(Cl)cc2)C(=O)Nc2ccc(Cl)cc2)on1 | -1.14% | -1.99% | -2% | -0.86% | 0.28% |
| OCCN1CCN(CCCN2c3ccccc3Sc3ccc(C(F)(F)F)cc32)CC1 [fluphenazine] | -8.05% | -7.65% | -6.69% | -9.7% | 20.5% (active) |
